Screens deposited in PubChem BioAssay by National Center for Advancing Translational Sciences (NCATS).
NS1 function inh: inhibitors of influenza NS1 protein function; Potency, µM (highest dose often 46.1 µM), without a hit: at the top dose activity, positive = more growth; hit rate 0.4% among 270,000; calls by dose curve; further: actives are rising curves; nearly all actives have a fitted effect of over 50% in size
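Compounds were scored for reversing the slow growth caused by influenza A NS1 in S. cerevisiae, measured by optical density at 600 nm. Assay medium contained 2% galactose at pH 6.0; NS1-free yeast of the same strain were the positive control.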
Pf growth 96h: inhibits malaria parasite growth, 96 h. hit rate 6.9% among 320,000. P. falciparum luciferase reporter growth, 96 h. AID 504834. Potency, µM (doses to about 28.7 µM), for the others: top-dose activity change, negative = inhibition, usual class: inhibitors; further: on the % scale 0 is the no-effect control and ±100 the full control effect
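Parasite growth measured via integrated firefly luciferase reporter in P. falciparum. Infected erythrocytes at 2% hematocrit, 0.05% parasitemia final were treated 96 hours at 37 C under 5% CO2, and luminescence was read.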
AMA1 RON2 block: inhibitors of Plasmodium falciparum AMA1-RON2 interaction | Potency, µM (highest dose often 58.2 µM), inactives show at the top dose activity change, negative = inhibition, hits mostly inhibitors | hit rate 0.2% among 360,000 | AID 720542 | AlphaScreen AMA1-biotinylated RON2 peptide binding;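 further: 0% = vehicle wells and -100% = peptide control; nearly all actives have a fitted effect of over 45% in size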
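AMA1 (3D7) with his tag at 25 nM final met compounds first, then biotinylated RON2 peptide at 25 nM; detection used donor plus acceptor beads, 10 µg/mL apiece, read by AlphaScreen after 30 min at room temperature.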
Pf growth 48h: P. falciparum growth inhibition at 48 hours (one generation) | P. falciparum luciferase growth in erythrocytes, 48 h | Potency, µM (doses to about 28.7 µM), without a hit: at the top dose activity change, negative = inhibition, actives largely listed as inhibitors | hit rate 5.9% among 310,000; further: on the % scale 0 is the no-effect control and ±100 the full control effect
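Cell-based growth assay: transgenic P. falciparum expressing firefly luciferase, cultured in red cells within RPMI 1640 containing 0.5% w/v Albumax, 24 mM bicarbonate and gentamycin. A drop in luciferase activity indicates inhibition.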
Sm TGR inh: blocks Schistosoma mansoni thioredoxin glutathione reductase | Potency, µM (series often up to 114 µM), for inactives: at the highest dose activity change, negative = inhibition, usual class: inhibitors | hit rate 3% among 360,000 | Q962Y6 | purified TGR, DTNB reduction, TNB absorbance 405 nm; further: on the % scale 0 is the no-effect control and ±100 the full control effect; nearly all actives have a fitted effect of over 60% in size
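Kinetic colorimetric format: TGR-catalysed, NADPH-driven DTNB reduction monitored via TNB absorbance. Enzyme dispensed at 20 nM; compound exposure 15 min at room temperature before reaction start.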
* = called active by the depositor; ? = inconclusive; nt = no result shown; [ ] = another dose, or the depositor's remark. Rows were chosen to be rich in hits. Some 11% of all compounds tested hit in one or more screens of this group. Unless noted, the call rests on the fitted dose curve; in most records, active means well fitted curve in the direction sought with a large enough effect; inconclusive means small, poorly fitted or top-dose-only effect, or another doubt; inactive means no such curve, though single readings can be large; an effect the other way counts as inactive or inconclusive. Potency means the concentration at half of the fitted maximal effect.

SMILES	NS1 function inh	Pf growth 96h	AMA1 RON2 block	Pf growth 48h	Sm TGR inh
O=C(Sc1cccc2cccnc12)c1ccc(F)cc1	nt	?	nt	6.6µM*	?
CN(Cc1cn(C)nc1-c1ccccc1F)C1CCOC1 (centres undefined)	5%	0%	-2%	12%	-8%
CN(Cc1ccc(C#CCCO)cc1)CC1CCCN(CCc2ccc(Cl)cc2)C1 (centres undefined)	7%	-12%	-11%	5.2µM*	-13%
CCOc1cc(CNc2ccc(N3CCCCC3)cc2)cc(Br)c1OCC(=O)NC(C)(C)C	-27%	13µM*	20µM*	?	-17%
O=C(O)c1ccc(CNCc2ccc(Cl)cc2Cl)cc1	-5%	nt	-1%	-3%	-6%
Cc1oc2cc3oc(=O)c(CCC(=O)NCCN4CCOCC4)c(C)c3cc2c1C	9%	10µM*	-1%	-39%	-11%
Cc1nc(C)c(-c2ccn(C(=O)NC(C)C)n2)s1	-1%	45%	11%	41%	10%
N#Cc1c(Cl)nc(N/N=C/c2ccccc2)c(Cl)c1Cl	-29%	5.2µM*	-2%	7%	-29%
CCc1ccc2[nH]c(=O)c(CN(CCCN3CCOCC3)C(=O)Nc3ccc(F)cc3)cc2c1	-2%	-2%	-3%	?	0%
COc1ccc(S(=O)(=O)N2CCOCC2)cc1NC(=O)Cc1c(Cl)cccc1Cl	4%	8.3µM*	21%	?	-4%
COc1ccc(OC)c(NC(=O)c2cnc3n(c2=O)CCS3)c1	-10%	8.3µM*	-3%	nt	0%
CC(=O)c1ccc(-c2ccc(C(=O)N(C)c3c(N)n(Cc4ccccc4)c(=O)[nH]c3=O)o2)cc1	nt	-10%	15%	-1%	-2%
O=C(c1cc(F)c(F)cc1Cl)N1CCN(CCc2ccccc2)CC1	7%	-13%	-9%	-7%	1%
CCN(CCCNC(=O)CNC(=O)c1nn(-c2ccc(OC)c(OC)c2)c(=O)c2ccccc12)c1ccccc1	5%	?	-13%	12µM*	-1%
COc1ccccc1CNC(=O)CN1C(=O)NC2(CCCCCCC2)C1=O	nt	nt	-1%	nt	nt
COc1ccc(CN2C(=O)CSCC2(C)C(=O)NCc2ccccc2)cc1 (centres undefined)	nt	nt	-7%	nt	nt
CCOC(=O)c1ccccc1NC(=O)CN(c1ccccc1)S(=O)(=O)N(C)C	-37%	nt	-6%	3.3µM*	5%
O=C(O)C1=C[C@H](c2cccs2)C[C@H](OCc2ccc(CO)cc2)O1	-1%	0%	0%	0%	35µM*
Cc1ccc(C)c(NC(=O)CCN2CC(C)CC(C)C2)c1 (centres undefined)	-4%	?	-2%	4%	-8%
O=C(c1cccs1)N1C[C@@H](O)[C@H](n2cc(-c3ccc(F)cc3)nn2)C[C@@H]1c1ccc(Cl)cc1	nt	nt	0%	nt	nt
COc1ccc([C@H]2[C@H](C(=O)C(C)(C)C)N3N=Cc4ccccc4C3[C@]23N=C(c2ccccc2)OC3=O)cc1OC (some centres undefined)	27%	?	1%	?	0%
Cc1ccc(-n2cc(CNCCc3ncc(C)[nH]3)c(-c3ccc(F)cc3)n2)cc1	1%	20%	27%	1.7µM*	0%[57.1 µM]
O=C(Cc1ccc(Br)cc1)Nc1cccc(-c2cn3c(n2)SCC3)c1	nt	?	29%	?	1%
CCOc1ccc(-c2csc(NC(=O)c3ccco3)n2)cc1	-6%	10µM*	-16%	20%	-33%
O=C(CCOc1ccccc1)Nc1ccccc1	-9%	12µM*	9%	17%	4%
SMILES	NS1 function inh	Pf growth 96h	AMA1 RON2 block	Pf growth 48h	Sm TGR inh
c1ccc2c(CC3NCCN3)cccc2c1	-9%	nt	nt	nt	nt
Cn1cnc(S(=O)(=O)N2CCC(C(=O)NCc3ccc(Cl)cc3)CC2)c1	nt	nt	nt	nt	0%
CC(C)C(CCNC(=O)CC(Cc1ccccc1)c1ccco1)c1ccco1 (centres undefined)	-4%	13µM*	7%	?	?
COc1ccc(-c2onc(C)c2C)cc1S(=O)(=O)NCc1ccc(Br)cc1	nt	nt	nt	nt	4%
Cc1ccc(-c2cc(C(=O)N3CCN(c4ccccc4O)CC3)c3ccccc3n2)cc1	nt	?	-7%	3.3µM*	-17%
O=C1NC(=O)C2(Cc3ccccc3N3CCCC32)C(=O)N1Cc1ccccc1 (centres undefined)	16%	-5%	-18%	?	?
COc1cc2c(cc1OC)C(=O)N1[C@H]3c4cc(C)ccc4OC[C@@H]3[C@H](c3ccccc3)[C@]1(C)C(=O)N2	nt	nt	-1%	nt	nt
